Rows were chosen to be rich in hits. Some 21% of all compounds tested hit in one or more screens of this group.
CHX counter = Cycloheximide Counterscreen for Small Molecule Inhibitors of Shiga Toxin; AID 2314, 2010; 300,000 tested, 12% active; cell reporter, cycloheximide protein synthesis inhibition counterscreen; max response, %; in the data active means max response mostly above about 13%, no sharp cut-off; inactive means mostly below about 14%; further: read at 38.3 µM for the half of the compounds with a filed dose; 0% is about no effect
Pf growth 96h = Primary qHTS for delayed death inhibitors of the malarial parasite plastid, 96 hour incubation; P. falciparum luciferase reporter growth, 96 h; Potency, µM (titrated, usually from 28.7 µM), without a hit: at the top dose activity change, negative = inhibition, hits mostly inhibitors; 320,000 tested, 6.9% active; AID 504834, 2011; further: potency means the concentration at half of the fitted maximal effect; on the % scale 0 is the no-effect control and ±100 the full control effect
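Cell-based qHTS: luciferase-tagged P. falciparum in erythrocytes (2% hematocrit, 0.05% parasitemia final) incubated with compounds for 96 hours, 37 C, 5% CO2; luciferase detection reagent then added and luminescence measured.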
Pf growth 48h = Primary qHTS for delayed death inhibitors of the malarial parasite plastid, 48 hour incubation. P. falciparum luciferase growth in erythrocytes, 48 h. Potency, µM (top dose mostly 28.7 µM), for inactives: at the top dose activity change, negative = inhibition, most hits filed as inhibitors. 310,000 tested, 5.9% active. AID 504832, 2011; further: potency means the concentration at half of the fitted maximal effect; on the % scale 0 is the no-effect control and ±100 the full control effect
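A one-generation exposure of luciferase-tagged malaria parasites in RPMI 1640/Albumax erythrocyte culture, 37 C and 5% CO2. Inhibition is inferred from decreased luminescence after adding detection reagent.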
Shiga inhibitor = A qHTS for Small Molecule Inhibitors of Shiga Toxin. Vero cells, Shiga toxin protein synthesis inhibition reporter. inhibition, % at 38.7 µM. 290,000 tested, 9.2% active; in the data active means inhibition mostly above about 28%, no sharp cut-off; inactive means mostly below about 43%; further: 0% is about no effect
AMA1 RON2 block = qHTS for Inhibitors of AMA1-RON; Towards Development of Antimalarial Drug Lead: Primary Screen; AID 720542, 2013; Plasmodium falciparum AMA1 (3D7) - RON2 peptide interaction; AlphaScreen AMA1-biotinylated RON2 peptide binding; Potency, µM (highest dose often 58.2 µM), for the others: at the top dose activity change, negative = inhibition, hits mostly inhibitors; 360,000 tested, 0.2% active;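 further: potency means the concentration at half of the fitted maximal effect; 0% = vehicle wells and -100% = peptide control; nearly all actives have a fitted effect of over 45% in size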
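AMA1 (3D7) with his tag at 25 nM final met compounds first, then biotinylated RON2 peptide at 25 nM; detection used donor plus acceptor beads, 10 µg/mL apiece, read by AlphaScreen after 30 min at room temperature.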
HCV inhibitor = qHTS Assay for Inhibitors of Hepatitis C Virus (HCV) | AID 651820, 2012 | Huh7.5.1 HCVcc-Cre infection, luciferase reporter, 44 h | Potency, µM (highest dose often 41.8 µM), for the others: top-dose activity change, negative = inhibition, hits mostly inhibitors | 340,000 tested, 3.4% active; further: potency means the concentration at half of the fitted maximal effect; on the % scale 0 is the no-effect control and ±100 the full control effect
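Antiviral activity was scored by luciferase reporter output from cells infected with HCVcc-Cre (~0.5 moi) in presence of compound, 44 h infection period, cells seeded 1,000/well 4 h prior.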
* hit, by the source's call; i = inactive; u = inconclusive; x = no result given; [ ] = remark or other dose. Unless noted, the call rests on the fitted dose curve; in most records, active means well fitted curve in the direction sought with a large enough effect; inconclusive means small, poorly fitted or top-dose-only effect, or another doubt; inactive means no such curve, though single readings can be large; an effect the other way counts as inactive or inconclusive.

SMILES | CHX counter | Pf growth 96h | Pf growth 48h | Shiga inhibitor | AMA1 RON2 block | HCV inhibitor
CC(=O)O[C@H]1C(=O)[C@]2(C)[C@H]([C@H](OC(=O)c3ccccc3)[C@]3(O)C[C@H](OC(=O)[C@H](O)[C@@H](NC(=O)c4ccccc4)c4ccccc4)C(C)=C1C3(C)C)[C@]1(OC(C)=O)CO[C@@H]1C[C@@H]2O | x | x | x | x | -6% | 6.3µM*
O=C(c1cccc(C(F)(F)F)c1)C1CCCN(Cc2ncc[nH]2)C1 (stereo unspecified) | -3 | u | -11% | 11 | 35% | 5%
CCOC(=O)c1ccc(NC(=O)CCc2nc(-c3ccc(C)cc3)no2)cc1 | 12 | 3.7µM* | u | 28 | 3% | 8.9µM*
CC(=O)c1c(C)n(CC(=O)NCc2ccc3c(c2)OCO3)c2ccccc12 | -2 | -3% | 1% | 5 | -3% | 10µM*
Cc1cc(C)nc(Nc2ccc(N3CCCC3)cc2)n1 | 30* | x | u | 90* | 32µM* | -5%
O=C(N/N=C/c1cccc([N+](=O)[O-])c1)c1ccc2nc[nH]c2c1 | -3 | -17% | x | -2 | 43% | -23%
Nc1nc(SCn2nnc3ccccc3c2=O)n[nH]1 | 7 | 18% | 9% | 16 | -1% | -1%
Clc1ccc(-c2nnc(-c3ccco3)o2)cc1 | 42* | -17% | 98% | 91* | -4% | -23%
CCCCn1c(N)c(N(CCOC)C(=O)COc2ccc(Cl)cc2)c(=O)[nH]c1=O | -1 | 3% | -27% | 19 | 1% | 17%
COc1cccc(-c2nn(C)c3sc(C(=O)N4CCOCC4)cc23)c1 | 1 | 2.3µM* | x | 8 | -3% | -7%
COc1ccc(-c2noc(CCC(=O)Nc3ccc(C)c(C)c3)n2)cc1 | 15* | x | -13% | 34 | 16% | u
N#C/C(=C\c1ccc(OCc2ccc(Cl)cc2)cc1)C(=O)Nc1cccc(C(=O)O)c1 | 18* | 13% | 22% | 34* | 2% | 4%
CN1CCSc2ccc(C(=O)Nc3ccc(Cl)cc3)cc21 | 37* | 137% | 137% | 59* | -1% | -26%
CC(C)N(C(=O)COC(=O)[C@H](C)NC(N)=O)c1ccccc1 | -3 | 5% | -7% | -16 | -12% | 1%
O=Cc1ccc(OCCCOc2cccc3cccnc23)cc1 | 10 | 5% | 36% | -4 | 39% | 3%
O=C(NCC(c1ccco1)N1CCCC1)c1cccc(S(=O)(=O)N2CCOCC2)c1 (stereo unspecified) | x | u | u | x | -2% | -18%
CCOC(=O)c1[nH]c2ccc(OC)cc2c1N=CN(C)C | 0 | 0.13µM* | 7% | -7 | 16% | -7%
O=C(c1ccccc1)c1ccc(O)cc1O | 7 | 42% | 29% | -2 | 1% | 7%
CCOc1ccc(-n2c(SCC(=O)Nc3ccc(CC)cc3)nc3n[nH]c(C)c3c2=N)cc1 | -8 | u | 11% | -8 | 2% | -28%
O=C1/C(=C/c2cccc([N+](=O)[O-])c2)CCc2ccccc21 | 59* | u | 34% | 57* | u | 3%
O=C(CC(c1ccccc1)c1ccccc1)Nc1ccc(O)cc1 | -2 | -20% | -4% | 1 | 0% | -3%
COC(=O)CCCCCCCCC(=O)Nc1nc2ccccc2s1 | -1 | 28% | 23% | 14 | -1% | 1%
CN(C)Cc1ccccc1OC(=O)N(C)C | 6 | 8% | x | -5 | 1% | -10%
COc1ccccc1NC(=O)c1ccccc1-c1nc(-c2ccccc2OC)no1 | 21* | x | u | 24 | -4% | -24%
CCOC(=O)C(CCc1ccccc1)NC(C)C(=O)N1Cc2cc(OC)c(OC)cc2CC1C(=O)O (stereo unspecified) | -2 | 12µM* | u | -5 | x | x
SMILES | CHX counter | Pf growth 96h | Pf growth 48h | Shiga inhibitor | AMA1 RON2 block | HCV inhibitor
COc1cccc(CN2CCN(Cc3c(C)nn(C(C)C)c3C)CC2CCO)c1 (stereo unspecified) | -3 | 10µM* | -1% | -12 | 29% | 3%
COc1ccc2c(c1)CSC(c1ccccc1)C2=O (stereo unspecified) | x | x | x | x | 38% | x
CS(=O)(=O)c1cccc(C(=O)OCC(=O)Nc2ccc3c(c2)OCO3)c1 | x | 23% | 27% | x | -5% | -6%
O=C(COc1ccccc1)Nc1nc2cc3c(cc2s1)OCCO3 | 28* | 75% | 33% | 19 | -13% | -8%
O=C(N/N=C/c1cn(-c2ccccc2)nc1-c1ccccc1)c1ccco1 | 21* | 37% | 3.3µM* | 42* | -4% | u
Cc1c(OCc2ccc(C(=O)O)o2)ccc2c3c(c(=O)oc12)CCC3 | 21 | u | 57% | 84* | -3% | 9%
Cc1ccc(C2(C)NC(=O)N(CC(=O)Nc3cccnc3Cl)C2=O)cc1 (stereo unspecified) | -7 | -37% | 2% | -1 | 13% | 11%
COc1cccc(CN2CCN(C3CCN(c4cccc(C)c4C)CC3)CC2CCO)c1 (stereo unspecified) | -6 | 19% | u | -18 | -7% | 11µM*
COC(=O)c1sccc1NC(=O)Nc1ccc(C)cc1C | 25 | -22% | 0% | -1 | -8% | -10%
CCCCN(CC)C(=O)CSc1nc2n[nH]c(C)c2c(=N)n1-c1cccc(C)c1 | -7 | u | u | -14 | 47% | 11µM*
COc1ccc(C(=O)OCC(=O)c2ccc[nH]2)c(OC)c1 | x | x | x | x | 10% | u
COc1ccc(Nc2nc(N3CCN(S(=O)(=O)N(C)C)CC3)nc3ccccc23)cc1 | -1 | 8.3µM* | 10µM* | -8 | 5% | 11µM*
CCCCN1CCCCC1(C)C(=O)NCc1ccc2c(c1)OCO2 (stereo unspecified) | x | x | x | x | -12% | x
OCc1cccc(-c2csc(C(O)c3ccco3)n2)c1 (stereo unspecified) | x | x | x | x | 8% | x
N#Cc1nc(-c2ccccc2)oc1N1CCCCC1 | 12 | u | 3% | -4 | -17% | -9%
Cc1ccc(S(=O)(=O)N(C)C)cc1NC(=O)C(C)OC(=O)c1ccc2c(=O)n3c(nc2c1)CCC3 (stereo unspecified) | x | x | x | x | 5% | -3%
O=[N+]([O-])c1nn(-c2ccc3c(c2)OCCO3)n(O)c1=NC1CCCCCC1 | 32* | 5% | x | 84* | u | -27%
CCC(Sc1nc2n[nH]c(C)c2c(=N)n1-c1ccc(C)c(Cl)c1)C(=O)N1CCOCC1 (stereo unspecified) | 0 | 23% | 13µM* | 15 | 1% | u
Cc1sc2nc(CN3CCOCC3)[nH]c(=O)c2c1-c1ccccc1 | -4 | 8% | 10% | -9 | 4% | 5%
Cc1nc2sccn2c1P(c1c(C)nc2sccn12)c1c(C)nc2sccn12 | -1 | u | 8.3µM* | -12 | 0% | -16%

High-throughput results as filed in PubChem.
